Assay [1] can be described thus: Nuclear factor erythroid 2-related factor 2/antioxidant responsive element (Nrf2/ARE) small molecule agonists: qHTS cell viability counter screen in human keratinocytes (AID 1919968; active = well fitted cell-killing curve with a large enough effect in the repeat runs; note: nearly all actives have a fitted effect of over 55% in size; note: potency is the fitted concentration of half-maximal effect). The method in brief:
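Stably transfected HaCaT (KeratinoSens), 1,500/well. Test agents in DMSO were applied for 23 h, 37 C/5% CO2. CellTiter-Fluor was incubated 1 h before the fluorescence read.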
A general note: Quantitative high-throughput screening tests each substance at several concentrations.

Assay [2] in a line: Nuclear factor erythroid 2-related factor 2/antioxidant responsive element (Nrf2/ARE) small molecule agonists: luciferase reporter gene qHTS assay in human keratinocytes (AID 1919969; note: nearly all actives have a fitted effect of over 35% in size; note: potency is the fitted concentration of half-maximal effect). (In general: Reporter assays use an easily measured gene product as a stand-in for the process of interest.)
Assay [3] addresses Gonadotropin-releasing hormone receptor (Homo sapiens) (UniProt P30968). The assay can be described thus: Human gonadotropin-releasing hormone receptor (GnRHR) small molecule agonists, calcium flux assay in GnRHR-HEK293 cells (AID 1920063). Note: nearly all actives have a fitted effect of over 35% in size. Note: potency is the fitted concentration of half-maximal effect. The method, boiled down: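 Stable human GnRHR HEK293 line. 18 h plating, then calcium dye for 1 h at 37 C. Agonist-mode compound addition from DMSO stocks; fluorescence monitored 3 min.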
(In general: Calcium assays in cells follow changes in intracellular calcium, usually with a dye or a luminescent sensor.)

Assay [4] can be described thus: G protein-coupled receptor (GPCR) small molecule agonists, calcium flux assay: HEK293 wild type cell line counter screen (AID 1920065). The method in brief:
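Following 18 h incubation at 37 C/5% CO2, plates got calcium dye for 1 h; compounds, ATP or DMSO were then pinned in and fluorescence followed kinetically (480/540 nm).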

The nature of assay [5]: p53 small molecule agonists, cell-based qHTS assay with human liver microsomes (AID 1963577).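 Note: p53 response element beta-lactamase reporter cells with liver microsomes plus NADPH.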 The method, boiled down:
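HLM-supplemented p53RE-bla reporter assay: 16 h compound exposure at 37 C, microsomes and NADPH each 0.5 mg/mL final, read by fluorescence intensity.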

Assay [6] in a line: p53 small molecule agonists, cell-based qHTS assay with rat liver microsomes (AID 1963578). The method, boiled down: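 Quantitative HTS of the Tox21 10K library: p53RE-bla cells, rat liver microsomes plus NADPH at 0.5 mg/mL final each, 16 h at 37 C, beta-lactamase fluorescence detection.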
Assay [7] in a line: p53 small molecule agonists, cell-based qHTS assay with human liver microsomes: qHTS cell viability counter screen (AID 1963579). Note: nearly all actives have a fitted effect of over 45% in size. The method, boiled down:
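Viability of p53RE-bla cells is measured as CellTiter-Glo luminescence following a 16 h, 37 C incubation with compound, liver microsomes from human donors and NADPH.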

The nature of assay [8]: p53 small molecule agonists, cell-based qHTS assay with rat liver microsomes: qHTS cell viability counter screen (AID 1963580). Note: nearly all actives have a fitted effect of over 45% in size. The method, boiled down: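 Cytotoxicity counter screen: intracellular ATP measured by CellTiter-Glo luminescence in the same wells as the beta-lactamase reporter read, on HCT-116 p53RE-bla cells exposed 16 h at 37 C to compounds with rat liver microsomes and NADPH, each 0.5 mg/mL final.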

Assay [9] can be described thus: p53 small molecule agonists, cell-based qHTS assay: qHTS cell viability counter screen (AID 1963581). Note: nearly all actives have a fitted effect of over 45% in size. The method, boiled down: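 qHTS counter screen: 16 h compound exposure at 37 C of p53RE-bla HCT-116 cells (4,000 per well, seeded 5 h prior), cell viability by ATP luminescence.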
Assay [10] is described as follows: p53 small molecule agonists, cell-based qHTS assay (AID 1963582; active = well fitted activation curve with a large enough effect in the signal ratio in the repeat runs, not every such curve was filed as active; the % refers to the signal ratio). The method, boiled down: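 Measured: fluorescence from cleaved LiveBLAzer substrate. System: p53RE-bla cells, 16 h compound treatment at 37 C, 2 h substrate step at room temperature.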
Assay [11] addresses 5-hydroxytryptamine receptor 2A (Homo sapiens) (UniProt P28223). Put plainly: 5-hydroxytryptamine receptor 2A (HTR2A) small molecule antagonists, cell-based qHTS assay (AID 1963586). Note: nearly all actives have a fitted effect of over 45% in size. The method in brief:
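CHO cells stably expressing human HTR2A were plated for 18 h at 37 C, then loaded with calcium dye for 1 h. Compounds were preincubated 5 min at room temperature before DOI (4 nM solution) was added. Kinetic fluorescence was read for 3 min.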

The target is the same in assay [12]. Put plainly: 5-hydroxytryptamine receptor 2A (HTR2A) small molecule agonists, cell-based qHTS assay (AID 1963587). Note: nearly all actives have a fitted effect of over 30% in size. The method in brief:
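CHO cells stably expressing human HTR2A, plated 18 h, loaded with calcium dye 1 h at 37 C. Agonist mode: compounds added and intracellular calcium fluorescence recorded kinetically for 2 min at 1 sec intervals.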

Assay [13] has as its target Muscarinic acetylcholine receptor M1 (Homo sapiens) (UniProt P11229). The assay can be described thus: Cholinergic receptor muscarinic 1 (CHRM1) small molecule antagonists, cell-based qHTS assay (AID 1963588). Note: nearly all actives have a fitted effect of over 40% in size. The method in brief: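 Compounds were tested at 15 concentrations in three independent runs. Dye-loaded CHRM1-CHO cells were exposed 5 min at room temperature before stimulation by acetylcholine added at 50nM. Intracellular calcium was read kinetically on FDSS for 3 min.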

Assay [14] has the same target. The assay can be described thus: Cholinergic receptor muscarinic 1 (CHRM1) small molecule agonists, cell-based qHTS assay (AID 1963589). Note: nearly all actives have a fitted effect of over 35% in size. Note: potency is the fitted concentration of half-maximal effect. The method, boiled down:
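Kinetic fluorescence (1 s intervals) of calcium-sensitive dye in human M1 CHO cells after compound addition; cells pre-incubated 18 h at 37 C/5% CO2 and dye-loaded 1 h.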

Assay [15] in a line: cAMP Responsive Elements (CRE) small molecule agonists, cell-based qHTS assay (AID 1963590). The method in brief:
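Test agents in DMSO were incubated 3 h at 37 C/5% CO2 with CRE-bla HEK 293T cells seeded 18 h earlier; LiveBLAzer B/G FRET substrate was added and read after 2 h at room temperature.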

Assay [16] is described as follows: cAMP Responsive Elements (CRE) small molecule antagonists, cell-based qHTS assay (AID 1963591; active = well fitted inhibition curve with a large enough effect in the signal ratio in the repeat runs, not every such curve was filed as active; the % refers to the signal ratio). The method, boiled down: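 Reporter line CRE-bla HEK 293T in dialyzed-FBS DMEM; cells preincubated 18 h, treated 3 h with compound plus NKH477 (0.25 uM final); LiveBLAzer FRET, 2 h RT.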
In assay [17] the target is Beta-2 adrenergic receptor (Homo sapiens) (UniProt P07550). The assay can be described thus: Adrenergic beta2 receptor (ADRB2) small molecule antagonists, cell-based qHTS assay (AID 1963592). Note: series mostly up to about 92 µM; nearly all actives have a fitted effect of over 50% in size. The method in brief: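 Assay format: CHO-ADRB2 cells, 18-20hr seeding at 37C/5% CO2, then compound plus 1nM isoproterenol agonist mix for 0.5hr RT. Homogeneous time-resolved fluorescence cAMP detection after 1hr, expressed as 665/615 nm ratio.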

The target is the same in assay [18]. Put plainly: Adrenergic beta2 receptor (ADRB2) small molecule agonists, cell-based qHTS assay (AID 1963593).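 Note: CHO cells stably overexpressing human ADRB2.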 The method, boiled down:
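CHO cells stably over-expressing ADRB2 were plated overnight at 37C, then dosed with compounds plus a stimulation mix containing 100uM IBMX and 25uM Ro-20-1724 for 0.5hr at room temperature. cAMP was measured by HTRF competition, 1hr.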

Assay [19] has as its target D(2) dopamine receptor (Homo sapiens) (UniProt P14416). The assay can be described thus: Dopamine D2 receptor (DRD2) small molecule agonists, cell-based qHTS assay (AID 1963594). Note: nearly all actives have a fitted effect of over 35% in size. The method, boiled down:
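HEK293 cells stably expressing human DRD2, pre-treated with PDE inhibitor Ro20-1724 (0.1 mM final) and compound 10 min at room temperature, then stimulated with NKH477 (200nM […]) for 30 min. cAMP read by HTRF (665/620 nm).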

Assay [20] shares this target. Put plainly: Dopamine D2 receptor (DRD2) small molecule antagonists, cell-based qHTS assay (AID 1963595; active = well fitted inhibition curve with a large enough effect in the signal ratio in the repeat runs, with a control signal flat; the % refers to the signal ratio). The method in brief:
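Antagonist mode in DRD2-HEK293 cells: after compound addition with 0.1 mM Ro20-1724, cells received quinpirole (12 nM) and NKH477 (200 nM) for 30 min at room temperature; HTRF cAMP read after 1 h detection.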

Values joined by “and” are separate entries in the source; they are usually repeats but may differ in a detail not shown here. Identical values can stand only once. Values without a mark were called inactive. Inconclusive results are not listed. Active and inactive are the calls of the source. Unless noted, calls come from the whole dose curve.
% is set by controls: 0 for no effect and ±100 for the full control effect.

Chain of Beta-2 adrenergic receptor (Homo sapiens) (P07550 whole entry, looked up): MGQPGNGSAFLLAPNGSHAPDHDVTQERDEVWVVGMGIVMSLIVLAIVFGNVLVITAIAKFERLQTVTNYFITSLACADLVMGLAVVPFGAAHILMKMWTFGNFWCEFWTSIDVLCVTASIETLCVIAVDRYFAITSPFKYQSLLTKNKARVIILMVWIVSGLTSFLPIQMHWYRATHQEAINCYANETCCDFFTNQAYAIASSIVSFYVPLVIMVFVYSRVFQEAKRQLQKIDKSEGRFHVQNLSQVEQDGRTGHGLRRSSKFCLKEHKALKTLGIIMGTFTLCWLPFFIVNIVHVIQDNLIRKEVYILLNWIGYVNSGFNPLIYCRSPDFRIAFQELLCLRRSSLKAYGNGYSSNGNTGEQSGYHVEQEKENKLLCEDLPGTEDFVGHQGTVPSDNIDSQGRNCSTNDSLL
Chain of Muscarinic acetylcholine receptor M1 (Homo sapiens) (P11229 whole entry, looked up): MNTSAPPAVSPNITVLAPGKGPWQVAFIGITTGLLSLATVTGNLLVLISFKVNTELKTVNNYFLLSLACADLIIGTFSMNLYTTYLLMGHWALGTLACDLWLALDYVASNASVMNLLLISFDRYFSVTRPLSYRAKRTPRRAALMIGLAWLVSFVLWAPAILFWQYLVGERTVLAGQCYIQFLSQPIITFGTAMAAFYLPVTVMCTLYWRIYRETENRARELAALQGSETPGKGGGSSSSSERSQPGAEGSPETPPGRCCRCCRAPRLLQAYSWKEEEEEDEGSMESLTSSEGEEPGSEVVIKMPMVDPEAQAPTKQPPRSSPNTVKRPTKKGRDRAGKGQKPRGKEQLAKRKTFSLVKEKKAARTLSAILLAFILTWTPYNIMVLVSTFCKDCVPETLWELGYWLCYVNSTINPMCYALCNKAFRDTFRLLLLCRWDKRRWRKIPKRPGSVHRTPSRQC
Chain of D(2) dopamine receptor (Homo sapiens) (P14416 whole entry, looked up): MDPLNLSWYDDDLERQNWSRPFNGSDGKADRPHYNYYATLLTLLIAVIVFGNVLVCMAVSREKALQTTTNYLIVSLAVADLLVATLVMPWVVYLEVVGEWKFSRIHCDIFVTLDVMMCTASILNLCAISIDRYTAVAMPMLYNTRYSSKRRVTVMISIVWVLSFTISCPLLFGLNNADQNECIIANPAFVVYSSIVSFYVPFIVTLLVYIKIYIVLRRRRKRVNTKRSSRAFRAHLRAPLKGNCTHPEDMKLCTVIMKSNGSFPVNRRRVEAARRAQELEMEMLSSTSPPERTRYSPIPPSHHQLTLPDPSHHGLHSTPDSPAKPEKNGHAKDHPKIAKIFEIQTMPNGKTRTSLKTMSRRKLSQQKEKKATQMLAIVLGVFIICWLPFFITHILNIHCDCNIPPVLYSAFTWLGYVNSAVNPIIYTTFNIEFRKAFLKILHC
Chain of 5-hydroxytryptamine receptor 2A (Homo sapiens) (P28223 whole entry, looked up): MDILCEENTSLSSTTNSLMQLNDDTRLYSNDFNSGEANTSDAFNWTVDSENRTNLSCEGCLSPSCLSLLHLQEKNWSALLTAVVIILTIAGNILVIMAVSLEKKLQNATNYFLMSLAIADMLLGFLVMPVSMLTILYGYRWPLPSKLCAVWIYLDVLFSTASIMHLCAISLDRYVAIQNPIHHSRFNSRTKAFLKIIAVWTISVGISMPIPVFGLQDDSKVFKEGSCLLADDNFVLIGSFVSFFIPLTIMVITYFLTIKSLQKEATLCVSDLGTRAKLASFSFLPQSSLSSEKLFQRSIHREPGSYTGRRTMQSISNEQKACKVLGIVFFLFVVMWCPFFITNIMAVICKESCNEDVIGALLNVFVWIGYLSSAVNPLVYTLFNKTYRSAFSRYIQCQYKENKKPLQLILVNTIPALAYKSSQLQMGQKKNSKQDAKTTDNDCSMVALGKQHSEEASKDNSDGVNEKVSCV
Chain of Gonadotropin-releasing hormone receptor (Homo sapiens) (P30968 whole entry, looked up): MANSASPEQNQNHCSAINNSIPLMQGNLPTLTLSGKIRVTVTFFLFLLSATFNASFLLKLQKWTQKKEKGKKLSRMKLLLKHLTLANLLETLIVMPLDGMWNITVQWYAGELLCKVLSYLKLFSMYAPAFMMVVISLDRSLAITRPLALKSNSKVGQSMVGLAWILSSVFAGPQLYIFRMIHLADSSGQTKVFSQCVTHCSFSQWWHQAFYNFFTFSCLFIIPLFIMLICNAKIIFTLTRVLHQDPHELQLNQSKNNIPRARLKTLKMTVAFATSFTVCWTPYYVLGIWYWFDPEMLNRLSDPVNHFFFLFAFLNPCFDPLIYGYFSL

For the molecule `O=C1NC(c2ccccc2)(c2ccccc2)C(=O)N1COP(=O)(O)O`, the Potency result in [1], in [2], in assay [3], in assay [4], in [5] and in assay [6] was “inactive” throughout. Moreover, the Potency entry in assay [7], in assay [8], in assay [9], in [10], in assay [11] and in assay [12] was “inactive” throughout. In addition, the Potency entry in assay [13], in assay [14], in assay [15], in [16], in [17] and in assay [18] was “inactive” each time. Further, in assay [19], the Potency entry is “inactive”.
As to `Cc1cc(C)cc(OCC2CNC(=O)O2)c1` (centres undefined), the Potency result in [1], in [2], in [3], in assay [5], in [6] and in assay [7] was “inactive” in each case. The Potency result in assay [8], in [10], in [11], in [12], in [13] and in assay [14] was “inactive” in each case. Also, the Potency result in assay [15], in [16], in assay [17], in [18], in [19] and in assay [20] was “inactive” throughout.
On to `O=C(OCCOCCO)c1ccccc1Nc1cccc(C(F)(F)F)c1`, for which the Potency result in assay [1], in assay [2], in [3], in assay [6], in assay [7] and in [8] was “inactive” in each case. Further, the Potency entry in [9], in assay [10], in [11], in [12], in [14] and in assay [16] was “inactive” each time. The Potency result in assay [17], in assay [18], in [19] and in [20] was “inactive” in each case.
With `CCC(C)(C)C`, the Potency entry in [1], in assay [2], in [3], in [6], in assay [7] and in assay [8] was “inactive” throughout. Also, the Potency result in assay [9], in assay [10], in assay [11], in assay [12], in assay [13] and in [14] was “inactive” throughout. Also, the Potency entry in assay [15], in assay [16], in [17], in assay [19] and in assay [20] was “inactive” each time.
Take `CC(C[N+](C)(C)C)OC(N)=O` (centres undefined): the Potency result in assay [1], in assay [2], in assay [5], in [6], in assay [7] and in assay [8] was “inactive” each time. Also, the Potency entry in [9], in [12], in assay [13], in assay [15], in [16] and in assay [17] was “inactive” each time. The Potency entry in assay [18] and in assay [20] was “inactive” each time. For the same molecule, the Potency in assay [3] was 13.5 µM (active); in assay [14] it was 2.39 µM (active).
Regarding `[K+]`, the Potency entry in assay [1], in assay [2], in [3], in [5], in [6] and in [7] was “inactive” in each case. The Potency result in [9], in assay [10], in assay [11], in [12], in assay [13] and in [14] was “inactive” in each case. Also, the Potency entry in assay [15], in [17], in assay [18] and in assay [20] was “inactive” throughout.
As to `O=C(Nc1ccc([N+](=O)[O-])cc1Cl)c1cc(Cl)ccc1O`, the Potency in assay [1] is 1.93 µM (active) and 291 nM (active); in assay [2], 34.4 µM (active) and 41.1 nM (active). In addition, the Potency result in [3], in assay [5], in assay [6], in assay [7], in assay [8] and in assay [11] was “inactive” in each case. Further, the Potency result in [12], in assay [14] and in assay [19] was “inactive” in each case. Further, the activity, negative = inhibition in assay [13] is -9.19% [at 12.6 µM]. In addition, the activity change, negative = inhibition in assay [17] is -7.38% [at 19 µM].
Turning to `CCCCC(CC)COP(=O)(OCC(CC)CCCC)OCC(CC)CCCC` (centres undefined), the Potency result in assay [1], in [2], in [3], in [5], in assay [6] and in assay [7] was “inactive” each time. The Potency result in [9], in [10], in assay [12], in assay [14], in assay [15] and in [16] was “inactive” each time. Further, the Potency result in assay [19] and in [20] was “inactive” each time.

For the origin of these results see PubChem BioAssay (Tox21).
